RORgamma inh: blocks mouse ROR gamma transcriptional activity. 5.4% of 310,000 active. AID 2551. Potency, µM (top dose mostly 53.6 µM), actives largely listed as inhibitors. P51450. Drosophila S2 Gal4-RORgamma UAS-luciferase reporter, 20 h; also: nearly all actives have a fitted effect of over 60% in size
Target sequence (P51450 whole entry, looked up, the tested form may be a part): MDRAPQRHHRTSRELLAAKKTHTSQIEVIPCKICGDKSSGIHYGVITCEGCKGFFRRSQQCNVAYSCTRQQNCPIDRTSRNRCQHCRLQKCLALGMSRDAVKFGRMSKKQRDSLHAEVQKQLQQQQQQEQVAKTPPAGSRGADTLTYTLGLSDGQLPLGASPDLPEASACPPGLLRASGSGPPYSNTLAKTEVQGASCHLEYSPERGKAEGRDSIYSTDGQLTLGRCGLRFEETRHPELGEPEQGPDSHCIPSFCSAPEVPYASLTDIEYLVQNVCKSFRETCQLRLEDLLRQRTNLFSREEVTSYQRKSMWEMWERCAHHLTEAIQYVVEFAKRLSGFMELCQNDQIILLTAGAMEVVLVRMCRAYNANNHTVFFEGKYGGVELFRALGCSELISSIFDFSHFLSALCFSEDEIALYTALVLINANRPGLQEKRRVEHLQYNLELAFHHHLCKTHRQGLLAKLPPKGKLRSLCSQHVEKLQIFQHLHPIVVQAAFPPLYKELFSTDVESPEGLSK
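In this cell-based reporter format, copper sulfate (700 uM final) drives Gal4–ROR gamma fusion expression from a metallothionein promoter in Drosophila Schneider cells; compounds preincubated 1 hr, reporter read after 20 hr at ambient temperature.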
DT40 TDP1 no CPT: qHTS for Inhibitors of human tyrosyl-DNA phosphodiesterase 1 (TDP1): qHTS in cells in absence of CPT; Potency, µM (titrated, usually from 46.2 µM), actives largely listed as inhibitors; 15% of 420,000 active; DT40 Tdp1-/- hTDP1 cells, no CPT, ATP luminescence, 48 h; also: nearly all actives have a fitted effect of over 55% in size
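Growth kinetics read by CellTiter-Glo luminescence after ≥48 hr at 37 °C. Cells: DT40 Tdp1-/- stably carrying human TDP1, 400 per well, compound exposure in the absence of CPT (DMSO vehicle).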
Gal4-VP16 FLuc: Gal4-VP16 reporter inhibition counter-screen; Drosophila S2 Gal4-VP16 UAS-luciferase, luminescence, 20 h; 3.5% of 310,000 active; Potency, µM (highest dose often 53.6 µM), most hits filed as inhibitors;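 also: Gal4-VP16 expression switched on by copper sulfate through the metallothionein promoter; nearly all actives have a fitted effect of over 50% in size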
TDP1 cell CPT: growth inhibition of DT40 Tdp1-/-;hTDP1 cells with camptothecin (screen for TDP1 inhibitors); chicken DT40 Tdp1-/-;hTDP1 cells + 20 nM CPT, ATP luminescence, 48 h; Potency, µM (highest dose often 46.2 µM), hits mostly inhibitors; 12% of 420,000 active; AID 686979; also: nearly all actives have a fitted effect of over 55% in size
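Chicken DT40 Tdp1-/- cells complemented with human TDP1, 400 cells/well, exposed to compounds plus 20 nM camptothecin for at least 48 h at 37 C; viability read as ATP content by CellTiter-Glo luminescence.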
ELG1 repair inh: blocks ELG1-dependent DNA repair in HEK293T cells. HEK293T ELG1-luciferase reporter, luminescence, 16 h; DNA damage induced by 5-fluorouridine. Potency, µM (series often up to 46.1 µM), actives largely listed as inhibitors. 2.3% of 330,000 active. AID 504467; also: nearly all actives have a fitted effect of over 55% in size
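Overnight (16 hr) co-exposure of 2,000 cells/well to 5-fluorouridine and compound at 37 °C preceded detection. Luciferase was quantified via ONE-Glo luminescence; loss of signal denotes inhibition.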
12-LOX inh: blocks human arachidonate 12S-lipoxygenase; Potency, µM (top dose mostly 108 µM), actives largely listed as inhibitors; 1.1% of 580,000 active; P18054; AID 1671190; purified 12hLO, xylenol orange hydroperoxide absorbance
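Purified human 12hLO (150 nM final) in 25 mM Hepes, 0.01% Triton X-100, pH 7.0 was preincubated 15 min at room temperature with compound. Then 40 uM arachidonic acid was added, 30 min. Hydroperoxide was read by Fe-XO absorbance ratio 573/405 nm.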
Hits are given with their value; . = inactive; ? = inconclusive; / = not tested or not shown; [ ] = remark or other dose. An excerpt weighted towards active compounds, which were near 15% of everything screened. Calls follow the shape of the dose curve; as a rule, active = well fitted curve in the direction sought with a large enough effect; inconclusive = small, poorly fitted or top-dose-only effect, or another doubt; inactive = no such curve, though single readings can be large; an effect the other way counts as inactive or inconclusive.

SMILES	RORgamma inh	DT40 TDP1 no CPT	Gal4-VP16 FLuc	TDP1 cell CPT	ELG1 repair inh	12-LOX inh
CC(=O)N1CCC(Cc2ccc(C(=O)NC3CCN(Cc4ccccc4)CC3)cc2)CC1	/	/	/	/	/	.
O=S(=O)(NCc1ccccn1)c1cc(C(F)(F)F)ccc1Cl	7.08µM	.	?	?	.	.
Cc1ccc(Cl)cc1NC(=O)C1CCN(c2nnc(C)c3c(C)n(-c4ccccc4)nc23)CC1	/	10µM	/	8.2µM	/	.
CC(C)(C)c1ccc(NC(=O)c2ccccc2)c([N+](=O)[O-])c1	.	?	.	.	?	.
CCC(C)c1ccc(NC(=O)CCc2ncc(-c3ccccc3F)o2)cc1 (configuration not stated)	/	/	/	/	/	.
COC1(OC)N=C(N)C2(C#N)C(c3ccc4c(c3)OCO4)C12C#N (configuration not stated)	.	?	.	8.2µM	?	.
COc1cc(NC(=O)C(C)Oc2ccccc2)c(OC)cc1NC(=O)c1ccccc1 (configuration not stated)	.	?	.	21µM	15µM	/
COc1ccc(CC(=O)Nc2cccc(-c3nnc(-c4ccc(C)cc4)o3)c2)cc1OC	?	5.17µM	?	6.51µM	11.6µM	?
CCOc1ccc(N=NC2C(=O)N(C(N)=S)N=C2C)cc1 (configuration not stated)	0.316µM	?	0.355µM	.	?	.
Cc1ccc(C(=O)N2CCN(c3cc(C(F)(F)F)ncn3)CC2)cc1F	/	/	/	/	/	.
CCCNc1c(NC(=O)c2ccc(Cl)cc2)c(=O)oc2ccccc12	/	/	/	/	/	.
O=C(O)/C(=C\c1ccc(Br)cc1)NC(=O)c1cccs1	.	.	.	.	.	.
CCOc1ccc(NC(=O)C(=O)NCc2ccco2)cc1	/	.	/	.	/	.
COc1cccc(CNC(=O)C2=C(c3ccccc3)c3cc(Cl)ccc3S(=O)(=O)N2C)c1	/	/	/	/	/	.
Cc1cccc([C@@H]2C[C@H]3CN(Cc4cccc(Cl)c4)C(=O)[C@]34CCCN24)n1	.	?	.	?	.	.
Cc1nn(C)cc1CN(C)Cc1cn(C)nc1-c1ccc(C2CCCCC2)cc1	/	/	/	/	/	.
CC(C)C[C@H](NC(=O)NCCc1ccccc1F)C(=O)O	/	/	/	/	/	.
Cc1ccc(-c2nc(SCCOc3ccccc3C)n3[nH]c(=O)cc3n2)cc1	/	25.9µM	/	23.1µM	/	.
COCCCN1C(=O)C(O)=C(C(C)=O)C1c1cccc(F)c1 (configuration not stated)	.	.	.	.	.	7.9µM
Cc1nc(N2CCN(C(=O)c3ccoc3)CC2)cc(C(F)(F)F)n1	/	/	/	/	/	.
Clc1ccccc1Cn1c(-c2cccs2)nc2ccccc21	/	?	/	?	/	.
COc1ccc(S(=O)(=O)N2CCCC(C(=O)N3CCCCCC3)C2)cc1 (configuration not stated)	.	18µM	.	?	.	/
CCOc1ccc(S(=O)(=O)Nc2cc(OC)ccc2OC)cc1	.	0.33µM	.	0.37µM	.	.
CC(C)(CNC(=S)NC1CC2CCC1C2)N1CCOCC1 (configuration not stated)	/	/	/	/	/	.
CCN(CC)c1ccc(/C=N/NC(=S)NC)c(O)c1	0.794µM	0.517µM	1.78µM	0.731µM	?	?
SMILES	RORgamma inh	DT40 TDP1 no CPT	Gal4-VP16 FLuc	TDP1 cell CPT	ELG1 repair inh	12-LOX inh
COc1ccc(NC(=O)CS(=O)(=O)c2cn(CC(=O)N(C(C)C)C(C)C)c3ccccc23)c(OC)c1	.	.	.	.	?	.
Cn1c(C(=O)NCCc2ccccc2)cc2cc(S(=O)(=O)N3CCCCC3)ccc21	/	?	/	15µM	/	?
CN1CCN(c2nc3ccccc3nc2NS(=O)(=O)c2ccc(Cl)cc2)CC1	/	/	/	/	/	.
CC(=O)c1c(C)nc2ccccn12	.	.	.	.	.	.
O=C(/C=C/c1cccc(Cl)c1)c1cccc(O)c1	/	/	/	/	/	.
CNc1snc(C)c1C(=O)OCC(=O)N(C)Cc1ccccc1	/	18.4µM	/	14.6µM	.	.
COC(=O)c1sc2nc(CSc3ccc(Br)cc3)[nH]c(=O)c2c1C	.	21µM	.	?	?	?
COc1ccc(CCN2CCCC(CN(C)Cc3cc(OC)c(OC)c(OC)c3)C2)cc1 (configuration not stated)	.	16.4µM	.	20.6µM	.	.
COc1ccc(F)cc1S(=O)(=O)N1CCC(n2cnnc2C)CC1	/	/	/	/	/	.
O=C(CCCSc1nc2ccccc2[nH]1)NC(c1ccccc1)c1ccccc1	.	14.6µM	.	11.6µM	?	.
CC(C)C1=NN(C(=O)c2cccnc2)C(O)(C(F)(F)F)C1 (configuration not stated)	.	?	?	?	.	.
Cc1cc(Cl)ccc1OCC(=O)NCc1ccncc1	.	?	.	?	?	.
C=CCNC(=S)N/N=C/c1ccc(-c2ccc(Cl)cc2Cl)o1	/	5.8µM	/	5.2µM	/	?
CCOc1ccc(NC(=O)c2ccc(NC(=S)NC3CC3)cc2)cc1	.	.	.	.	?	.
CCC(=O)N1Cc2ccccc2CC2(CCN(CC3CCNC3)CC2)C1 (configuration not stated)	/	/	/	/	/	.[6.33 µM]
CCOC(=O)C1=C(C)N(C)C(=O)NC1c1ccc(Br)s1 (configuration not stated)	/	/	/	/	/	.
C/C(=N/NC(=O)c1cccs1)c1ccccc1	/	/	/	/	/	.
COc1cc(OC)c(NC(=O)CCNC(=O)Cn2cnc3ccccc3c2=O)cc1Cl	.	?	.	18µM	.	.
COc1cc(NC(=O)c2cc3c(Cl)nc4ccccc4c3s2)cc(OC)c1OC	.[10 µM]	8.2µM	.	10.3µM	6.51µM	.
CN1CCN(C(=O)C2CCCN(S(=O)(=O)c3ccccc3)C2)CC1 (configuration not stated)	.	.	.	.	?	?
O=C(Nc1ccccc1)c1oc2ccccc2c1NC(=O)c1nn(-c2cccc(Cl)c2)ccc1=O	/	/	/	/	/	.

Compound activity (PubChem)
